Laboratory results: PubChem BioAssay (Tox21)
Inconclusive results are not listed. A call without a number means that no potency is given here. The source holds several records for some structures; these can differ, active in one and inactive in another. The source made the active and inactive calls. Unless noted, the call rests on the fitted dose curve.

What was measured:
[1] = Nuclear factor erythroid 2-related factor 2/antioxidant responsive element (Nrf2/ARE) small molecule agonists: qHTS cell viability counter screen in human keratinocytes (AID 1919968; active means well fitted curve in the direction sought with a large enough effect in the repeat runs; an effect the other way counts as inactive or inconclusive; further: nearly all actives have a fitted effect of over 55% in size)
Procedure, shortened: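 Viability counter-screen: KeratinoSens reporter cells, DMSO-delivered compounds, 23 h at 37 C, CellTiter-Fluor fluorescence.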

[2] = biological target: Gonadotropin-releasing hormone receptor (Homo sapiens) (UniProt P30968); experiment: Human gonadotropin-releasing hormone receptor (GnRHR) small molecule agonists, calcium flux assay in GnRHR-HEK293 cells (AID 1920063); further: nearly all actives have a fitted effect of over 35% in size
Chain of Gonadotropin-releasing hormone receptor (Homo sapiens) (P30968 whole entry, looked up): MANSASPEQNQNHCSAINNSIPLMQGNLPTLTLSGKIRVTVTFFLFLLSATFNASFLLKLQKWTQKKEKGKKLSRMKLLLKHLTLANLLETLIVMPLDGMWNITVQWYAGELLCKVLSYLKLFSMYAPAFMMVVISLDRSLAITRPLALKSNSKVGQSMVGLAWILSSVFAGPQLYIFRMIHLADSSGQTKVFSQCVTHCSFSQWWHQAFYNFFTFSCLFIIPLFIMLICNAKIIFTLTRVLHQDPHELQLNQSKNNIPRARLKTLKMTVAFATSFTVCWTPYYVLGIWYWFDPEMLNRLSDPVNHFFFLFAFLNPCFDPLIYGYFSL
Procedure, shortened: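 Tox21-format agonist screen using human GnRHR-expressing HEK293 cells and a fluorescent calcium dye; kinetic 3-min fluorescence reading after compound addition, 15-point concentration series run in triplicate.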

[3] = G protein-coupled receptor (GPCR) small molecule agonists, calcium flux assay: HEK293 wild type cell line counter screen (AID 1920065)
Procedure, shortened: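 In this agonist-mode screen, ATP is the positive control and DMSO the vehicle. Cells grow 18 h before a 1 h dye incubation at 37 C; signal is taken at Ex/Em 480/540 over 3 min.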

[4] = p53 small molecule agonists, cell-based qHTS assay with human liver microsomes (AID 1963577);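 further: p53 response element beta-lactamase reporter cells with liver microsomes plus NADPH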
Procedure, shortened: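 16 h, 37 C exposure of p53RE-bla cells to compounds with human liver microsomes and NADPH (0.5 mg/mL final each); detection via LiveBLAzer mixture, 2 h dark at room temperature.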

[5] = p53 small molecule agonists, cell-based qHTS assay with rat liver microsomes (AID 1963578)
Procedure, shortened: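 With rat liver microsomes and NADPH present (0.5 mg/mL final each), p53RE-bla cells are treated with compound for 16 h at 37 C. LiveBLAzer detection mixture is then applied for 2 h at room temperature in the dark.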

[6] = p53 small molecule agonists, cell-based qHTS assay with human liver microsomes: qHTS cell viability counter screen (AID 1963579); further: nearly all actives have a fitted effect of over 45% in size
Procedure, shortened: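 In this multiplexed counter screen, the reporter plates were subsequently treated with CellTiter-Glo so that cell viability, reflected by luminescence, could be recorded for p53RE-bla cells dosed 16 h with compounds under microsomal activation (HLM and NADPH).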

[7] = p53 small molecule agonists, cell-based qHTS assay with rat liver microsomes: qHTS cell viability counter screen (AID 1963580); further: nearly all actives have a fitted effect of over 45% in size
Procedure, shortened: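 Viability is assessed in parallel with the p53 reporter read: HCT-116 p53RE-bla cells receive compounds plus rat microsomes and NADPH (0.5 mg/mL final apiece), incubate 16 h at 37 C, and then CellTiter-Glo luminescence is recorded.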

[8] = p53 small molecule agonists, cell-based qHTS assay: qHTS cell viability counter screen (AID 1963581); further: nearly all actives have a fitted effect of over 45% in size
Procedure, shortened: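 Compounds are pinned onto HCT-116 p53RE-bla cells and left 16 h at 37 C. Following the reporter FRET read, ATP is quantified by CellTiter-Glo luminescence after 30 min at room temperature.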

[9] = p53 small molecule agonists, cell-based qHTS assay (AID 1963582; active means well fitted activation curve with a large enough effect in the signal ratio in the repeat runs, not every such curve was filed as active; the % refers to the signal ratio)
Procedure, shortened: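 Agonist activity was scored from beta-lactamase FRET fluorescence in p53RE-bla cells treated 16 h at 37 C with compounds in DMSO, substrate incubation being 2 h at room temperature.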

[10] = biological target: 5-hydroxytryptamine receptor 2A (Homo sapiens) (UniProt P28223); experiment: 5-hydroxytryptamine receptor 2A (HTR2A) small molecule antagonists, cell-based qHTS assay (AID 1963586); further: nearly all actives have a fitted effect of over 45% in size
Chain of 5-hydroxytryptamine receptor 2A (Homo sapiens) (P28223 whole entry, looked up): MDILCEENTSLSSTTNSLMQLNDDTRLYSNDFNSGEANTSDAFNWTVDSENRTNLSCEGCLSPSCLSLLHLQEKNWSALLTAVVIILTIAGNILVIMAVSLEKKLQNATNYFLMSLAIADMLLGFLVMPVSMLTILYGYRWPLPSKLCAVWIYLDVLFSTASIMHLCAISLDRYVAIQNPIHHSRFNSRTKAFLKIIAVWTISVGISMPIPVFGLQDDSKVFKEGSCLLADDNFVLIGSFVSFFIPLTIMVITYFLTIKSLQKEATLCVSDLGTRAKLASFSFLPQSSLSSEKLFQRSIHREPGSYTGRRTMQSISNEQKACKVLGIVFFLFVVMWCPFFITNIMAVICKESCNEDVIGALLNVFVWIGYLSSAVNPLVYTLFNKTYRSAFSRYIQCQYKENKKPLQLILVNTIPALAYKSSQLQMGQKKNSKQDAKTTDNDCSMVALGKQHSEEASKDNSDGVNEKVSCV
Procedure, shortened: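 Antagonist-mode intracellular calcium assay: DOI (4 nM) added after 5 min compound pre-incubation at room temperature to dye-loaded HTR2A-CHO cells. Fluorescence followed for 3 min, sampled every second.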

[11] = biological target: 5-hydroxytryptamine receptor 2A (Homo sapiens) (UniProt P28223); experiment: 5-hydroxytryptamine receptor 2A (HTR2A) small molecule agonists, cell-based qHTS assay (AID 1963587); further: nearly all actives have a fitted effect of over 30% in size
Procedure, shortened: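 CHO cells stably expressing human HTR2A, plated 18 h, loaded with calcium dye 1 h at 37 C. Agonist mode: compounds added and intracellular calcium fluorescence recorded kinetically for 2 min at 1 sec intervals.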

[12] = biological target: Muscarinic acetylcholine receptor M1 (Homo sapiens) (UniProt P11229); experiment: Cholinergic receptor muscarinic 1 (CHRM1) small molecule antagonists, cell-based qHTS assay (AID 1963588); further: nearly all actives have a fitted effect of over 40% in size; further: potency means the concentration at half of the fitted maximal effect
Chain of Muscarinic acetylcholine receptor M1 (Homo sapiens) (P11229 whole entry, looked up): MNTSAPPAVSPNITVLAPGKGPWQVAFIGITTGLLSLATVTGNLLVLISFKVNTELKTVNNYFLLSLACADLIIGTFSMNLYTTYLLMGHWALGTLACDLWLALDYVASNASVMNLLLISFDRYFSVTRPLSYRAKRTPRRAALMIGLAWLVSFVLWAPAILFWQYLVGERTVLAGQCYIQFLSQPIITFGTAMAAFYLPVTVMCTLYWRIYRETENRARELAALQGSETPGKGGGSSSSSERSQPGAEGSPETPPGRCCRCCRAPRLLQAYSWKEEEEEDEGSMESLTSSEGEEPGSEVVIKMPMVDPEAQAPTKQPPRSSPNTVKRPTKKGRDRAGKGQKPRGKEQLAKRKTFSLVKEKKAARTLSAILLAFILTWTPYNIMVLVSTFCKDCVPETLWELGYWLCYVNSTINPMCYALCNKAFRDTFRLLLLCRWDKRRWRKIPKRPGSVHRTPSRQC
Procedure, shortened: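 CHRM1-CHO calcium-flux assay, antagonist mode. Cells were seeded 18 h, dye-loaded 1 h at 37 C and given compound for 5 min at RT, then acetylcholine was added at 50nM. FDSS fluorescence was read 3 min; 15 concentrations, three runs.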

[13] = biological target: Muscarinic acetylcholine receptor M1 (Homo sapiens) (UniProt P11229); experiment: Cholinergic receptor muscarinic 1 (CHRM1) small molecule agonists, cell-based qHTS assay (AID 1963589); further: nearly all actives have a fitted effect of over 35% in size
Procedure, shortened: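 Stable CHRM1-CHO cells (human receptor) were incubated 18 h, dye-loaded for 1 h at 37 C and exposed to test compounds for agonist activity, with calcium-dependent fluorescence followed kinetically.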

[14] = cAMP Responsive Elements (CRE) small molecule agonists, cell-based qHTS assay (AID 1963590)
Procedure, shortened: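 FRET-based beta-lactamase readout (LiveBLAzer B/G, 2 h RT) quantified CRE activation in HEK 293T CRE-bla cells after 3 h treatment with DMSO-dissolved compounds.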

[15] = cAMP Responsive Elements (CRE) small molecule antagonists, cell-based qHTS assay (AID 1963591; active means well fitted inhibition curve with a large enough effect in the signal ratio in the repeat runs, not every such curve was filed as active; the % refers to the signal ratio)
Procedure, shortened: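 qHTS in CRE-bla HEK 293T cells: compound in DMSO, then 0.25 uM NKH477 (final), 3 h at 37 °C/5% CO2; beta-lactamase FRET read-out after 2 h substrate incubation.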

[16] = biological target: Beta-2 adrenergic receptor (Homo sapiens) (UniProt P07550); experiment: Adrenergic beta2 receptor (ADRB2) small molecule antagonists, cell-based qHTS assay (AID 1963592); further: series mostly up to about 92 µM; nearly all actives have a fitted effect of over 50% in size
Chain of Beta-2 adrenergic receptor (Homo sapiens) (P07550 whole entry, looked up): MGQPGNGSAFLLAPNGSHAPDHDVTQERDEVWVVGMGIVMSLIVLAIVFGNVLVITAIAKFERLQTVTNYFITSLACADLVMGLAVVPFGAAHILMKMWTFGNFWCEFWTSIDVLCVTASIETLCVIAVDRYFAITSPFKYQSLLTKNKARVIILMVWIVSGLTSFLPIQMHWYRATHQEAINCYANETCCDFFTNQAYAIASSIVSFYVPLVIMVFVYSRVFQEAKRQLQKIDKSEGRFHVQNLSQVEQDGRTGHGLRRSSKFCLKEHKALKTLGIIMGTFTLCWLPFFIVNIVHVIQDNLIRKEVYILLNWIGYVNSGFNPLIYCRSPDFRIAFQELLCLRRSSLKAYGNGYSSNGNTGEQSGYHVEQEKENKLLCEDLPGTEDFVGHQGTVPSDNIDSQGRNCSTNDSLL
Procedure, shortened: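 Cells (CHO, stable ADRB2 overexpression) incubated 18-20hr at 37C; compounds added from DMSO; agonist mix (1nM isoproterenol, 100uM IBMX, 25uM Ro-20-1724) added; 0.5hr RT; d2-cAMP and anti-cAMP-cryptate added; 1hr RT; 665/615 nm read.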

[17] = biological target: D(2) dopamine receptor (Homo sapiens) (UniProt P14416); experiment: Dopamine D2 receptor (DRD2) small molecule agonists, cell-based qHTS assay (AID 1963594); further: nearly all actives have a fitted effect of over 35% in size
Chain of D(2) dopamine receptor (Homo sapiens) (P14416 whole entry, looked up): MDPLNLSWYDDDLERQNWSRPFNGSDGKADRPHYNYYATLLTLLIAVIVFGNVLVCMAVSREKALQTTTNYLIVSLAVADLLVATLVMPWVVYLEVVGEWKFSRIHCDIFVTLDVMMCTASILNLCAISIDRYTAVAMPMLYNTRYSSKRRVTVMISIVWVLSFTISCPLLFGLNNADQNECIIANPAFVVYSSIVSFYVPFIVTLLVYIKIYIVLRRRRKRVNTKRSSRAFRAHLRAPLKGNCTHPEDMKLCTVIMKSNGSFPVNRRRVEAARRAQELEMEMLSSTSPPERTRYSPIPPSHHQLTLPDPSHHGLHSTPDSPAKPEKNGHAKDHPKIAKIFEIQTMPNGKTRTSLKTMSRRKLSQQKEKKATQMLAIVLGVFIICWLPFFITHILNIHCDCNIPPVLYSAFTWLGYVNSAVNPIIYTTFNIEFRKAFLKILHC
Procedure, shortened: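 HEK293 cells stably expressing human DRD2, pre-treated with PDE inhibitor Ro20-1724 (0.1 mM final) and compound 10 min at room temperature, then stimulated with NKH477 (200nM […]) for 30 min. cAMP read by HTRF (665/620 nm).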

[18] = biological target: D(2) dopamine receptor (Homo sapiens) (UniProt P14416); experiment: Dopamine D2 receptor (DRD2) small molecule antagonists, cell-based qHTS assay (AID 1963595; active means well fitted inhibition curve with a large enough effect in the signal ratio in the repeat runs, with a control signal flat; the % refers to the signal ratio)
Procedure, shortened: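 HEK293 cells stably expressing DRD2 were preincubated with 0.1 mM Ro20-1724, then with compound for 10 min at room temperature. Cells were stimulated with 200 nM NKH477 plus 12 nM quinpirole for 30 min, and cAMP was read by HTRF.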

[19] = biological target: Beta-2 adrenergic receptor (Homo sapiens) (UniProt P07550); experiment: Adrenergic beta2 receptor (ADRB2) small molecule agonists, cell-based qHTS assay (AID 1963593);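 further: CHO cells stably overexpressing human ADRB2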
Procedure, shortened: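 CHO cells stably over-expressing ADRB2 were plated overnight at 37C, then dosed with compounds plus a stimulation mix containing 100uM IBMX and 25uM Ro-20-1724 for 0.5hr at room temperature. cAMP was measured by HTRF competition, 1hr.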

[20] = biological target: KiSS-1 receptor (Homo sapiens) (UniProt Q969F8); experiment: Human kisspeptin (KISS1R) small molecule agonists, calcium flux assay in KISS1R-HEK293 cells (AID 1920064; active means well fitted curve in the direction sought with a large enough effect in the repeat runs; an effect the other way counts as inactive or inconclusive)
Chain of KiSS-1 receptor (Homo sapiens) (Q969F8 whole entry, looked up): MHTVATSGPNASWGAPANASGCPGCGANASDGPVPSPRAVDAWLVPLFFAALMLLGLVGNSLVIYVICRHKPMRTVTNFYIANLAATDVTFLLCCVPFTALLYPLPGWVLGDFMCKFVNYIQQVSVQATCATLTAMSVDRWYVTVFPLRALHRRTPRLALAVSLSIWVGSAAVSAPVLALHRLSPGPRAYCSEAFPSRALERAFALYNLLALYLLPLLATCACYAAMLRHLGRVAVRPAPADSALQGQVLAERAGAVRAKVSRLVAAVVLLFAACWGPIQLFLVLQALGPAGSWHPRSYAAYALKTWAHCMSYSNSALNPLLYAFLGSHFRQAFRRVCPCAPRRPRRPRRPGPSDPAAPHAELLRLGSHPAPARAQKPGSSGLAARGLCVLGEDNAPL
Procedure, shortened: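 Intracellular calcium mobilization in KISS1R-HEK293 cells was recorded by fluorescence (Ex/Em 480/540) for 3 min following compound addition to cells pre-loaded 1 h with calcium dye.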

SMILES | Potency [1] | Potency [2] | Potency [3] | Potency [4] | Potency [5] | Potency [6] | Potency [7] | Potency [8] | Potency [9] | Potency [10] | Potency [11] | Potency [12] | Potency [13] | Potency [14] | Potency [15] | Potency [16] | Potency [17] | Potency [18] | Potency [19] | Potency [20]
OCc1ccco1 | inactive | inactive | inactive | inactive | inactive | inactive | inactive | inactive | inactive | inactive | inactive | inactive | inactive | inactive | inactive | inactive | inactive | inactive |  | 
C=CC(=O)NC(C)(C)CC(C)=O | inactive | inactive | inactive | inactive | inactive | inactive | inactive | inactive | inactive | inactive | inactive | inactive | inactive | inactive | inactive | inactive | inactive | inactive | inactive | 
ClC(Cl)(Cl)c1ccccc1 | inactive | inactive | inactive | inactive | inactive | inactive | inactive | inactive | inactive | inactive | inactive | inactive | inactive | inactive | inactive | inactive | inactive | inactive | inactive | 
CC1(C)CC(=O)CC(C)(C)N1[O] | inactive | inactive | inactive | inactive | inactive | inactive | inactive | inactive | inactive |  | inactive | inactive | inactive | inactive |  | inactive | inactive | inactive | inactive | 
C=C(C)[C@@H]1CC=C(C=O)CC1 | inactive | inactive | inactive | inactive | inactive | inactive | inactive | inactive | inactive | inactive | inactive |  | inactive | inactive | inactive | inactive | inactive | inactive | inactive | 
CC(C)(N)Cc1ccccc1Cl | inactive | inactive | inactive | inactive | inactive | inactive | inactive | inactive | inactive | inactive | inactive | inactive | inactive | inactive | inactive | inactive | inactive | inactive |  | 
COC(=O)NC(=S)Nc1ccccc1NC(=S)NC(=O)OC | inactive | inactive | inactive | inactive | inactive | inactive | inactive | inactive | inactive | inactive | inactive | inactive | inactive | inactive | inactive | inactive | inactive | inactive | inactive | 
CC[N+](=O)[O-] | inactive | inactive | inactive | inactive | inactive | inactive | inactive | inactive | inactive | inactive | inactive | inactive | inactive | inactive |  | inactive | inactive | inactive | inactive | 
CCCCOCCOC(C)=O | inactive | inactive | inactive | inactive | inactive | inactive | inactive | inactive | inactive | inactive | inactive | inactive | inactive | inactive | inactive | inactive | inactive | inactive | inactive | 
C[C@]12CC[C@H](O)CC1=CC[C@@H]1[C@@H]2CC[C@]2(C)C(=O)CC[C@@H]12 | inactive | inactive |  |  |  | inactive | inactive | inactive |  |  |  |  |  |  |  | inactive | inactive | inactive | inactive | inactive
CC(C=O)Cc1ccc2c(c1)OCO2 (configuration not stated) | inactive | inactive | inactive | inactive | inactive | inactive | inactive | inactive | inactive | inactive | inactive | inactive | inactive | inactive | inactive | inactive | inactive | inactive |  | 
COC(C)(C)CCCC(C)C/C=C/C(C)=C/C(=O)OC(C)C (configuration not stated) | inactive | inactive | inactive | inactive | inactive | inactive | inactive | inactive | inactive | inactive | inactive | 3.3 nM (active) and inactive | inactive | inactive | inactive | inactive | inactive | inactive | inactive | 
Nc1ccc(-c2ccc(N)cc2)cc1 | inactive | inactive | inactive | inactive | inactive | inactive | inactive | inactive | inactive | inactive | inactive |  | inactive | inactive | inactive | inactive | inactive | inactive |  | 
O=C(Cc1ccccc1)c1ccccc1 | inactive | inactive | inactive | inactive | inactive | inactive | inactive | inactive | inactive | inactive |  | inactive | inactive | inactive | inactive | inactive | inactive | inactive | inactive | 
